Experiments:
Test in all cases: log2 ratio of Biotin-Ahx-Ub-VS probe labelling (fragment/DMSO); higher = less target engagement (more negative = stronger competition), active = hit call of the paper (q ≤ 0.05, log2 ratio ≤ -1)
Conditions in all cases: compound concentration: 200 uM; treatment time: 3 h
USP9X = USP9X (UniProt Q93008)
Summary of the method: (§1)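 HEK293T lysate (495 µg per sample, in Tris/CHAPS/IGEPAL buffer with protease inhibitors) was exposed in triplicate for 3 h to fragment at 200 µM or to vehicle, then to Biotin-Ahx-Ub-VS at 0.5 µM final for 1 h. Labelled DUBs were enriched on NeutrAvidin, digested with LysC and trypsin, and analysed by diaPASEF LC-MS/MS. Spectronaut label-free quantities were normalised to the global median, and values are average log2 ratios of fragment over vehicle from an unpaired t-test. Only proteins with ≥2 unique peptides were used.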

UniProt O00487 = biological target: UniProt O00487
Summary of the method: as §1

UniProt O00507 = biological target: UniProt O00507
Sequence of UniProt O00507 (O00507 whole entry): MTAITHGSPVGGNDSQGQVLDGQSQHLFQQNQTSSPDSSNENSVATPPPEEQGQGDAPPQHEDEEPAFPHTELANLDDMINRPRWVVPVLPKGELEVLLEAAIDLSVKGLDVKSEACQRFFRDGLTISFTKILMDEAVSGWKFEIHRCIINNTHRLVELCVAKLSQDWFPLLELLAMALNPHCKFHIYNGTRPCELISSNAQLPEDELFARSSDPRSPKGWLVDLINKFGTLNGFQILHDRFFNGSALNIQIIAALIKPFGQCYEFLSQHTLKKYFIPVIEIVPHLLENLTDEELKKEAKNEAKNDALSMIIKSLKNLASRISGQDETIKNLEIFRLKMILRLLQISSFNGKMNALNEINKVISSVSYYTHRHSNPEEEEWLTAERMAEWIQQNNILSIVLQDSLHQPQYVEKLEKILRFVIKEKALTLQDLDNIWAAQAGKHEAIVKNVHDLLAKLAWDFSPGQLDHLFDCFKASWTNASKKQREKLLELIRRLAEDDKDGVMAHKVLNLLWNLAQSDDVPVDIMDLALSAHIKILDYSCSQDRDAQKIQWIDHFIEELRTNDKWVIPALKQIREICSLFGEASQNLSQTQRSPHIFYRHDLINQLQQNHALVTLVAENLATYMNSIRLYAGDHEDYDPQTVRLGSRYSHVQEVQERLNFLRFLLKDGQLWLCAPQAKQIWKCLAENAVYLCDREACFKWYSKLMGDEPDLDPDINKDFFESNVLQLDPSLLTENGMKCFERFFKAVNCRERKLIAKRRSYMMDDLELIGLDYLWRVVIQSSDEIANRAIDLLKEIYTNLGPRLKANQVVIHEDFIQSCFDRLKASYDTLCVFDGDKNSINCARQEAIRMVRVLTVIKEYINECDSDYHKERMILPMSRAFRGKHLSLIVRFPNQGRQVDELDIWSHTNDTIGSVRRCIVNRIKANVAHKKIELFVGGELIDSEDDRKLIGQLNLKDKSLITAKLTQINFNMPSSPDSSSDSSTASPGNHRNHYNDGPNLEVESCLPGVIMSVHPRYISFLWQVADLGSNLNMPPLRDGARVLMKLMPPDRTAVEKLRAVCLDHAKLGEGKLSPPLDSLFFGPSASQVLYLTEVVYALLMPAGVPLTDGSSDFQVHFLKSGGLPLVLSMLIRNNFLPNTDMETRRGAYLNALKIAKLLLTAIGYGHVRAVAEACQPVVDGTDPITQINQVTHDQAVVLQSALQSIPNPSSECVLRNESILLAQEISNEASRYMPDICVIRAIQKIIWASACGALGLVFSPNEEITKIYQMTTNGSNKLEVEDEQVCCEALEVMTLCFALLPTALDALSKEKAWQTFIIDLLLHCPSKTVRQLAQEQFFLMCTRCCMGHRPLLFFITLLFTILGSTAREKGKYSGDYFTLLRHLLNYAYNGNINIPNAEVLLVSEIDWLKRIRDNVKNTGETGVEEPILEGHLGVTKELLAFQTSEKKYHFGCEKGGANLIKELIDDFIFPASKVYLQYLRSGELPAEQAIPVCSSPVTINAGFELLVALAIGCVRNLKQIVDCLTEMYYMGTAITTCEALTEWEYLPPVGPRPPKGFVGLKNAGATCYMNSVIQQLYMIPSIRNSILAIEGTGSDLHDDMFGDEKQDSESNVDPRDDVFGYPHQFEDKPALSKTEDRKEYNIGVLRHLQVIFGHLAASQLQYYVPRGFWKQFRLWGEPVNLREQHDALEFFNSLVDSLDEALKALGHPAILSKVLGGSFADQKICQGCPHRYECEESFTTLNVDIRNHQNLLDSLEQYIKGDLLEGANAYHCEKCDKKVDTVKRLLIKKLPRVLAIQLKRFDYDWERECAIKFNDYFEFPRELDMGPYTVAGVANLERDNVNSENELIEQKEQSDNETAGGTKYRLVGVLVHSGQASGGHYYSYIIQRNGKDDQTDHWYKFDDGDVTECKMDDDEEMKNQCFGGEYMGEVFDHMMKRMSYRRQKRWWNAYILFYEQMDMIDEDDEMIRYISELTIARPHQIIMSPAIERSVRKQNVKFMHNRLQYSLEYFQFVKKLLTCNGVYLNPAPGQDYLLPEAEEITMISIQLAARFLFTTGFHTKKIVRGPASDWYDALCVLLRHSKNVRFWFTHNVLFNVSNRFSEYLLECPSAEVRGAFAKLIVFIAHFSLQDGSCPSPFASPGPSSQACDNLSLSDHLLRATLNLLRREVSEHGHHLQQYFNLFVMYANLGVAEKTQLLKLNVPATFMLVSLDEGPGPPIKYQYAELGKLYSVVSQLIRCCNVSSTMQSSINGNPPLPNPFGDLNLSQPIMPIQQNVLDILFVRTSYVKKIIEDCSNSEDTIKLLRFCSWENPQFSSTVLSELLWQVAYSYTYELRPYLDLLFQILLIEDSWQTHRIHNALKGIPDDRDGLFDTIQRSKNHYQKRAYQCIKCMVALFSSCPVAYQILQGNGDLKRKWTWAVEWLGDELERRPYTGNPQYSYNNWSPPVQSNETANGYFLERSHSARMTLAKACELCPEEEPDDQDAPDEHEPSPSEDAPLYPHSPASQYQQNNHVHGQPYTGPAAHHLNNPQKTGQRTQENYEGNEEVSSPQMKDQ
Summary of the method: as §1

UniProt P51784 = biological target: UniProt P51784
Summary of the method: as §1

UniProt Q5T2D3 = biological target: T1, UniProt Q5T2D3
T1 sequence (whole entry): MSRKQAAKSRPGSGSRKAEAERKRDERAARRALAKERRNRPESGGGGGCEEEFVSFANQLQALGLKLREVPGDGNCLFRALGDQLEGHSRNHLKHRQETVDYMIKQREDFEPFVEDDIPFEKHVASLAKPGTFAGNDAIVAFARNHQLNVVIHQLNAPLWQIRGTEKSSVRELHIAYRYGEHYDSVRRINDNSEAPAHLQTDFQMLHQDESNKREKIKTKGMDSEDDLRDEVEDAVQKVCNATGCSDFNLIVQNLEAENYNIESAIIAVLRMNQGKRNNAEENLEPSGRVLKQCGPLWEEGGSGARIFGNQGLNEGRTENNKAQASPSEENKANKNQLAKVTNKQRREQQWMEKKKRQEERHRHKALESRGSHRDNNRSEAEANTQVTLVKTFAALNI
Summary of the method: as §1

UniProt Q8TE49 = biological target: T2, UniProt Q8TE49
T2 sequence (whole entry): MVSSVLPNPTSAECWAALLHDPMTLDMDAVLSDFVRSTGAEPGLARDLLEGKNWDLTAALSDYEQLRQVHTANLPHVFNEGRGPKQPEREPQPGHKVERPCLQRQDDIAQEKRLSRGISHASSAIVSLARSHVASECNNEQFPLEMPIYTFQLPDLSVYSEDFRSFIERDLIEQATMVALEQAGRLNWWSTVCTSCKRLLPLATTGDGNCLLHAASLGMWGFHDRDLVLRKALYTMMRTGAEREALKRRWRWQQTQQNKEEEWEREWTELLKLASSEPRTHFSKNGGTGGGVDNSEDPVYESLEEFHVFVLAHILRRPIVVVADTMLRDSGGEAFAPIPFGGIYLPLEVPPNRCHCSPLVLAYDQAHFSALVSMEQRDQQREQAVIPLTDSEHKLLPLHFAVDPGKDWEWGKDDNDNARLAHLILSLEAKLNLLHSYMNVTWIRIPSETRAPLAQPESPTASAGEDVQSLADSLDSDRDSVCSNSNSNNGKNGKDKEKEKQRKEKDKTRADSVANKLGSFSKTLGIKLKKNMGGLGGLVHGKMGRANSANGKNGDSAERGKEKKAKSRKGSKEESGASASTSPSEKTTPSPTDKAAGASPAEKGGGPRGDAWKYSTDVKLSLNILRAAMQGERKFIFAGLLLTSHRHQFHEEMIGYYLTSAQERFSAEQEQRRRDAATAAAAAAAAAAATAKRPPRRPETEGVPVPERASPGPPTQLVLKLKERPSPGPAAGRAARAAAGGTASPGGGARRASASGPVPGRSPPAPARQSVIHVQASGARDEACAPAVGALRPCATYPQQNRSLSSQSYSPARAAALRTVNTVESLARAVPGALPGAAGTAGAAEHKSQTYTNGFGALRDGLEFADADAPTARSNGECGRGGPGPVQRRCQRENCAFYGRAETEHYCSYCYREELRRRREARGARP
Summary of the method: as §1

UniProt Q9P2H5 = biological target: T3, UniProt Q9P2H5
T3 sequence (whole entry): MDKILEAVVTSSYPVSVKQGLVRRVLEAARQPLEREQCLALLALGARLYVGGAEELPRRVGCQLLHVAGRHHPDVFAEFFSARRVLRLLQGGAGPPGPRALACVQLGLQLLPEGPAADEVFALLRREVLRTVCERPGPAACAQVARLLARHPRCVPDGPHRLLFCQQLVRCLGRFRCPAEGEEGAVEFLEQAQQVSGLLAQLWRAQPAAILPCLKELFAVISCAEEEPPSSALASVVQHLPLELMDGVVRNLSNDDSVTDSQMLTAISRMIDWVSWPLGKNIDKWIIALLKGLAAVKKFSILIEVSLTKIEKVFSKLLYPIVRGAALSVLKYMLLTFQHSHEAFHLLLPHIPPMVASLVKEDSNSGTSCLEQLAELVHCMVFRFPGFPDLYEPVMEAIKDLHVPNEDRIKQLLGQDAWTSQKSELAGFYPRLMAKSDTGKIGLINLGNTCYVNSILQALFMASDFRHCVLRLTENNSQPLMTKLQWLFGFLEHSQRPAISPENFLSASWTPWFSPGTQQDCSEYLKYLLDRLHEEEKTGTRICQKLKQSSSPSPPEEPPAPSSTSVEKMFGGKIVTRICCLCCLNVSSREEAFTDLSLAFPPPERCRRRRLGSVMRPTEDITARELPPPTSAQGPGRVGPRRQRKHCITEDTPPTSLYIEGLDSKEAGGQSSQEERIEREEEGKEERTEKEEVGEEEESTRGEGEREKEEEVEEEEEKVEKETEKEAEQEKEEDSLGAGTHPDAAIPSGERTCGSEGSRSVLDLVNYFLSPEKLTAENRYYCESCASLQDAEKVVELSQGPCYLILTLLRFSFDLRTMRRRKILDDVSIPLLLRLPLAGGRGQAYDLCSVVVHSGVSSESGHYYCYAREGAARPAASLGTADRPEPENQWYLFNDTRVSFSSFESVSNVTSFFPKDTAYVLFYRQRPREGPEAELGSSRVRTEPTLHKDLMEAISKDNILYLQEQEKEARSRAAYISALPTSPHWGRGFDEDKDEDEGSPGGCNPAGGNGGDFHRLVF
Summary of the method: as §1

UniProt Q9UGI0 = biological target: T4, UniProt Q9UGI0
T4 sequence (whole entry): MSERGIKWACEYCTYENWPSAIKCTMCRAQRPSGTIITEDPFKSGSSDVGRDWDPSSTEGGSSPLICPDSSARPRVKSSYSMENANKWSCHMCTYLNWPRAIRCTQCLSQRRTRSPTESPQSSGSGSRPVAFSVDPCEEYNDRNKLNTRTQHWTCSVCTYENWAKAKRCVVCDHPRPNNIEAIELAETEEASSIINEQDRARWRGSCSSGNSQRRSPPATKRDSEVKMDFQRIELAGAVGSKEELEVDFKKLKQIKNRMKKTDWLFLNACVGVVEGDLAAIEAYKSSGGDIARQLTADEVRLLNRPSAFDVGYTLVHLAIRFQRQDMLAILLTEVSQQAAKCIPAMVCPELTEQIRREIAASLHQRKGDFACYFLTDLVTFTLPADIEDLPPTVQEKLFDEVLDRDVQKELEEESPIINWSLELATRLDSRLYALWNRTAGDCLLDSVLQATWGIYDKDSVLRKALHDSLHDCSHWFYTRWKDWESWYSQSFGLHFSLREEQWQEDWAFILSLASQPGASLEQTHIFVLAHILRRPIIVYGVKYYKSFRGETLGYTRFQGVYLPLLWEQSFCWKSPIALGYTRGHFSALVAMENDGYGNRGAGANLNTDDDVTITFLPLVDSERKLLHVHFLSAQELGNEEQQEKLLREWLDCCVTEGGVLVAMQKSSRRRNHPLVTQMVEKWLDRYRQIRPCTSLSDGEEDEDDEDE
Summary of the method: as §1

YOD1 = biological target: T5, YOD1 (UniProt Q5VVQ6)
T5 sequence (whole entry): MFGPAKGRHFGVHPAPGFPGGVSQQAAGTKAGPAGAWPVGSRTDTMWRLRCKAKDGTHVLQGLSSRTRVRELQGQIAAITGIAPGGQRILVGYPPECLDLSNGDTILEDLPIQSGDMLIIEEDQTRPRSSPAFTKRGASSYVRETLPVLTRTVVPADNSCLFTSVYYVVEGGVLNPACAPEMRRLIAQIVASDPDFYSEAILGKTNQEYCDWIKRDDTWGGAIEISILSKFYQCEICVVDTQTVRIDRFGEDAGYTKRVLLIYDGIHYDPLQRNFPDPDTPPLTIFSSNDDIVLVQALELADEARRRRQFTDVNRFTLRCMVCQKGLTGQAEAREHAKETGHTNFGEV
Summary of the method: as §1

Measured: log2 ratio of Biotin-Ahx-Ub-VS probe labelling

Sequence of USP9X (Q93008 whole entry, the tested form may be a part): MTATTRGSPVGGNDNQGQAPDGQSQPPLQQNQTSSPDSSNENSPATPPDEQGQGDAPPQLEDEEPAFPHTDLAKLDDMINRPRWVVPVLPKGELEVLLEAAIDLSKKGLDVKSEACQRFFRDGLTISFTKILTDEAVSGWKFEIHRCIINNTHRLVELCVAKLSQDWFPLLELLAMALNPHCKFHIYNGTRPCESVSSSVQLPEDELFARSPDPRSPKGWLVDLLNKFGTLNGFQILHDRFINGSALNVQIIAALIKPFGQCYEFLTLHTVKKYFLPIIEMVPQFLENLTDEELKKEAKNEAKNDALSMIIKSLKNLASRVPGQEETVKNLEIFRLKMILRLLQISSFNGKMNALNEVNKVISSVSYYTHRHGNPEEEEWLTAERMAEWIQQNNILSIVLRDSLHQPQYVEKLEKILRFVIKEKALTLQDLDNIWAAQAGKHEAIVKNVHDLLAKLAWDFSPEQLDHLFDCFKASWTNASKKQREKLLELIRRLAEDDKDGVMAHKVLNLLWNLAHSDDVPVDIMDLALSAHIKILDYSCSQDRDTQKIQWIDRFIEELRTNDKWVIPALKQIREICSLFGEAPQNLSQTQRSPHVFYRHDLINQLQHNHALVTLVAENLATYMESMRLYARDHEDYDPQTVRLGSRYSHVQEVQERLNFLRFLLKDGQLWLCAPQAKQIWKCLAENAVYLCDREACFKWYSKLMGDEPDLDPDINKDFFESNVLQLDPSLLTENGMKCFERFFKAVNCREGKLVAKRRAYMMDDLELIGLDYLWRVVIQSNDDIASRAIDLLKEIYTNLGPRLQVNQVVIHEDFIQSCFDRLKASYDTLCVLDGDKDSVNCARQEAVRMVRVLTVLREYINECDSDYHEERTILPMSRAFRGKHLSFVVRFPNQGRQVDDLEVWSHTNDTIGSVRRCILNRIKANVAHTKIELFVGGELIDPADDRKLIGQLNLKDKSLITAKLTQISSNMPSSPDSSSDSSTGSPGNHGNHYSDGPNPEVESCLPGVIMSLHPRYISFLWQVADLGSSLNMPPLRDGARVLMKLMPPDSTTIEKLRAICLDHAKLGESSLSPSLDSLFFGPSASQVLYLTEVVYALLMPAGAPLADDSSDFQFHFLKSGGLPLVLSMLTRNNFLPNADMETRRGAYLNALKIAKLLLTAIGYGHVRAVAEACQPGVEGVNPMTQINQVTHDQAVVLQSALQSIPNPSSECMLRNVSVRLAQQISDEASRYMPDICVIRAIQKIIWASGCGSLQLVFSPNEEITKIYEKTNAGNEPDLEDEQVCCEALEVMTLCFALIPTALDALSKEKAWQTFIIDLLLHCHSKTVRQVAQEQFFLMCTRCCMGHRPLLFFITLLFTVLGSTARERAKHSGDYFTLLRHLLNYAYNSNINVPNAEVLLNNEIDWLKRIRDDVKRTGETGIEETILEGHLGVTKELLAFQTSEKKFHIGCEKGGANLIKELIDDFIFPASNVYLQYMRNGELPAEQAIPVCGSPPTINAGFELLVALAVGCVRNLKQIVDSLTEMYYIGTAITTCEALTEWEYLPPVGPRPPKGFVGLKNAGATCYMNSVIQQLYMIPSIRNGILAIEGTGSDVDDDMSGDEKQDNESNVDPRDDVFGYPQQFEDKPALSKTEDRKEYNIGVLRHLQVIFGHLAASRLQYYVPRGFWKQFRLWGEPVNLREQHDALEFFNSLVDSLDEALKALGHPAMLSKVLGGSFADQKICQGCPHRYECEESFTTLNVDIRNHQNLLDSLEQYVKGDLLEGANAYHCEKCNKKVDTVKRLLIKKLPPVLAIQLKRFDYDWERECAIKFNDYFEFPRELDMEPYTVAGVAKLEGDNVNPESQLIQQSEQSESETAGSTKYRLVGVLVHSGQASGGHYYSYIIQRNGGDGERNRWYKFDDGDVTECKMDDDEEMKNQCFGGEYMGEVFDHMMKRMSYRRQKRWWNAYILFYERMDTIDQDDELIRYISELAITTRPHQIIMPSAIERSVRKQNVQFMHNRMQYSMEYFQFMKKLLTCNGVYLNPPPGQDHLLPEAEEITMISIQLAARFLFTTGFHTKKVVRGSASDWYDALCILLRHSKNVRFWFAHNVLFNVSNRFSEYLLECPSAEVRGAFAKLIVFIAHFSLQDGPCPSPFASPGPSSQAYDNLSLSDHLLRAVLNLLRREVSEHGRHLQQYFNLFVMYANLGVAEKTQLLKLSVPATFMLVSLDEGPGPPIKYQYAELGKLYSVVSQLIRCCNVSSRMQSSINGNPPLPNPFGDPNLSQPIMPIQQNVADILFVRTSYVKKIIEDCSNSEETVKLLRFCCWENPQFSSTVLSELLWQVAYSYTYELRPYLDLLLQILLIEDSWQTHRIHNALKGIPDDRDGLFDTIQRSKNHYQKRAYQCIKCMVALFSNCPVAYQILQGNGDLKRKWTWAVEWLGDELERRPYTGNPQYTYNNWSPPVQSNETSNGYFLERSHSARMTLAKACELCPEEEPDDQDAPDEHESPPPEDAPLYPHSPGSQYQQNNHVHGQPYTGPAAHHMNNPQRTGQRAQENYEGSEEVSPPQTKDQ

O=C(CCl)Nc1nnc(CC(F)(F)F)o1
inactive: USP9X -0.134 | UniProt O00487 -0.296 | UniProt O00507 -0.0948 | UniProt P51784 -6e-05 | UniProt Q5T2D3 -0.844 | UniProt Q8TE49 -0.179 | UniProt Q9P2H5 -0.149 | UniProt Q9UGI0 -0.304 | YOD1 0.0603

Source: the supplement of paper PMC11732987, “Enantioselective OTUD7B fragment discovery through chemoproteomics screening and high-throughput optimisation” (Communications Chemistry, 2025)
